Screening results (PubChem)
Shown are actives, neighbours in structure and some others; about 4.3% of the full set was active somewhere.
MITF TRPM1 HTS: activators of MITF-driven TRPM1 promoter activity in SK-MEL-5 cells | SK-MEL-5 TRPM1-promoter luciferase, 24 h; % of positive control, neutral wells = 0 | activation, % at 12.5 µM | actives 0.75% (n = 300,000) | AID 588334;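 active means mean activation of at least 80% with every replicate also reaching 80%; inconclusive means mean reaches 80% but some replicate falls short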;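 further: 0% = neutral control wells and 100% = parthenolide positive control wells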
esBAF inh: blocks esBAF chromatin remodeling in mouse ES cells; Bmi1-luciferase knock-in reporter, 24 h; 100% = twice the neutral-well signal; reporter increase, % at 12.5 µM; actives 2% (n = 350,000); in the data active means activation above about 40%; inconclusive means no clear call, values can overlap the other calls;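 further: 0% = median of the plate's neutral control wells and 100% = double that signal; a rise in the Bmi1 reporter signal indicates esBAF inhibition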
MLL AF4-AF9 inh: blocks AF4 peptide binding to human AF9 | AlphaScreen, biotin-AF4 peptide binding to FLAG-AF9 | inhibition, % at 10 µM | actives 0.47% (n = 350,000);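 active means every replicate reaching a set inhibition limit, whatever the replicate mean, cut at about 25% in these data; inconclusive means mean inhibition reaches that limit but some replicates miss it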;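 further: 0% = plate neutral control median and 100% = total signal loss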
Target sequence (P42568 whole entry, looked up): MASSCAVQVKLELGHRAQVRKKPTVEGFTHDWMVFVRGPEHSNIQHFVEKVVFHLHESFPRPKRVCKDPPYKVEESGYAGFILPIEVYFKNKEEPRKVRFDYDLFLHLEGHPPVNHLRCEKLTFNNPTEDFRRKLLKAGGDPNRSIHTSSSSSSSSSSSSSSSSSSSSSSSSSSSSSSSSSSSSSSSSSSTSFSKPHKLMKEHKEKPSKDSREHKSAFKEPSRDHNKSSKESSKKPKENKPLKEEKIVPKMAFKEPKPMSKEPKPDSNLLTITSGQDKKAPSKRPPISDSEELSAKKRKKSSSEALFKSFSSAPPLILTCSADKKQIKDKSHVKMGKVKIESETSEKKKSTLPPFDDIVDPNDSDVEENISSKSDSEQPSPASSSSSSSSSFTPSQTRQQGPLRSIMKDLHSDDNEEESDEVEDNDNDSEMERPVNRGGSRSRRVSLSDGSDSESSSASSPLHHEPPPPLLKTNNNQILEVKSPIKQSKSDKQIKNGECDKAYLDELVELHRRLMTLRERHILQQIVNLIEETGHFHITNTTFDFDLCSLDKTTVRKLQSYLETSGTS
FGF22 binding: binders of recombinant human FGF22 by thermal shift | Q9HCT0 | activity (Tm shift, normalised), % at 9.99 µM | AID 651658 | actives 1.5% (n = 340,000) | SYPRO orange fluorescence; percent of sucrose octasulfate shift, DMSO zero;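 active means mean Tm shift, scaled 0 neutral to 100 positive control, at about 1.3% or above, every replicate too, limit read from the data; inconclusive means no clear call, values can overlap the other calls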
Target sequence (Q9HCT0 whole entry, looked up): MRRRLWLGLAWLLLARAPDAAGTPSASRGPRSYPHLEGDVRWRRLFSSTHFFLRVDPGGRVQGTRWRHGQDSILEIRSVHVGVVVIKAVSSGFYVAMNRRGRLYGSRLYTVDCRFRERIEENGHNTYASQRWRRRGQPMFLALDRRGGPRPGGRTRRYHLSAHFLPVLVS
Wnt act: Wnt/beta-catenin pathway activation. Wnt/beta-catenin reporter cell assay, activator, plate reader. activation, % at 9.35 µM. actives 1.2% (n = 300,000); in the data active means activation above about 30%, passing the limit was not always enough; inconclusive means no clear call, values can overlap the other calls;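 further: 0% = neutral control wells and 100% = positive control wells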
SMARCA2 activ: increases SMARCA2 function in MMTV reporter cells | AID 652017 | activation, % at 9.1 µM | actives 1% (n = 370,000) | MG213 cells, MMTV-luciferase reporter, dexamethasone, overnight; in the data active means activation above about 7.8%;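 further: 0% = vehicle wells and 100% = reference activator wells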
esBAF Ring1 qPCR: de-represses Ring1 in mouse ESCs, confirming esBAF inhibition; 550 tested, under 10 active; shares compounds with esBAF inh; mouse ESC E14, Ring1 mRNA RT-qPCR fold change; fold change at 33 µM;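 active means Ring1 gene expression raised more than 2-fold over untreated cells in both replicates at either tested dose; inconclusive means only one replicate above 2-fold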;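 further: Ring1 transcript normalised to actin housekeeping signal by TaqMan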
Fgf4 repress: esBAF inhibition confirmed by Fgf4 repression. shares compounds with esBAF inh. mouse ESC E14, Fgf4 mRNA qPCR fold change; active compounds read low. Fgf4 expression fold change at 33 µM. actives 4% (n = 550);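 active means Fgf4 expression under 0.8 fold of control in both repeat measurements at one or both tested doses; inconclusive means under 0.8 fold in just a single repeat measurement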;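 further: Fgf4 transcript normalised to actin in duplex TaqMan qPCR; cells exposed to compound for 24 h before lysis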
esBAF Bmi1 qPCR: de-represses Bmi1 in mouse ESCs, confirming esBAF inhibition; shares compounds with esBAF inh; mouse ESE14 ES cells, Bmi1 mRNA qPCR fold; active compounds read high; fold change at 33 µM; 550 tested, under 10 active; AID 743180;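 active means Bmi1 expression fold change above 6 at either tested concentration, seen in replicate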;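 further: higher fold means more Bmi1 de-repression and stronger esBAF inhibition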
A549 tox SP: A549 cell cytotoxicity. cell viability change % (negative = cytotoxic), % at 25 µM, hits read low. 550 tested, under 10 active. plate reader. shares compounds with esBAF inh; call rule not given here
HepG2 cytotox SP: kills or reduces viability of HepG2 cells; shares compounds with esBAF inh; HepG2 cytotoxicity, plate reader; active compounds read low; activity change, negative = inhibition, % at 25 µM; actives 4% (n = 550); AID 743189; in the data active means activity change below about -50%
HEK293 cytotox SP: cytotoxicity in HEK293 cells | shares compounds with esBAF inh | plate reader | activity change, negative = inhibition, % at 25 µM, hits read low | actives 3% (n = 550) | AID 743190; in the data active means activity change below about -38%, passing the limit was not always enough
The depositor's hits bear a star; ? = inconclusive; / = not tested or not shown.

SMILES | MITF TRPM1 HTS | esBAF inh | MLL AF4-AF9 inh | FGF22 binding | Wnt act | SMARCA2 activ | esBAF Ring1 qPCR | Fgf4 repress | esBAF Bmi1 qPCR | A549 tox SP | HepG2 cytotox SP | HEK293 cytotox SP
Fc1ccccc1NC(=S)N1CCC(c2ccccc2)C1 (stereo not drawn) | 109* | 82* | 2 | 0 | 48* | 7 | 1.2 | 0.98 | 1.5 | -14 | 3 | -19
Cc1csc(NC(=O)CSc2nc3sc(C)c(C)c3c(=O)[nH]2)n1 | / | 13 | / | / | 7 | 0 | / | / | / | / | / | /
Cc1ccc(-c2nc3ccccc3[nH]2)cn1 | 33 | 63* | -14 | 0 | 0 | 2 | 0.9 | 1.4 | 1.4 | -30 | -38 | -28
COc1ccc(CC(=O)NCc2nnc(SCc3ccc([N+](=O)[O-])cc3)n2C)cc1 | -5 | 0 | -6 | 0 | 0 | -4 | / | / | / | / | / | /
CC(C)CN1C(=O)c2ccc(C(=O)Nc3nccs3)cc2C1=O | 34 | 63* | / | / | / | 1 | 0.95 | 0.98 | 1.4 | -14 | -34 | -19
Cc1ccc(NC(=O)Nc2cccc(C)n2)c(C)c1 | 22 | 56* | -2 | 0 | 39* | 3 | 1.1 | 0.84 | 1.4 | -1 | -26 | 10
CCCN(C)C[C@@H]1Oc2cc(C#CCC(C)C)ccc2S(=O)(=O)N([C@H](C)CO)C[C@@H]1C | / | 0 | 5 | -1 | / | / | / | / | / | / | / | /
C[C@H](CO)N1C[C@H](C)[C@@H](CN(C)Cc2ccc(Oc3ccccc3)cc2)Oc2c(NC(=O)c3nc4ccccc4s3)cccc2C1=O | / | 4 | -10 | 0 | / | / | / | / | / | / | / | /
O=C(C[C@H]1C[C@@H]2c3cc(NC(=O)C4CCC4)ccc3O[C@@H]2[C@H](CO)O1)NCc1cccc(F)c1 | / | 1 | 0 | 0 | / | / | / | / | / | / | / | /
CNC(=O)C[C@H]1CC[C@H]2[C@H](COc3ccc(NC(=O)Nc4ccccc4)cc3C(=O)N2C)O1 | / | 2 | -4 | 0 | / | / | / | / | / | / | / | /
O=C(NCCn1cc(SCC(=O)N2CCOCC2)c2ccccc21)c1ccccc1 | / | 2 | 4 | 0 | 11 | 0 | / | / | / | / | / | /
CN1C(=O)c2cc(NC(=O)C3CCOCC3)ccc2OC[C@@H]2O[C@@H](CC(=O)O)CC[C@H]21 | / | -4 | -2 | 0 | / | / | / | / | / | / | / | /
C=CCn1cccc(C(=O)Nc2ccc(Cl)cc2)c1=O | 82* | 63* | -2 | 0 | 15 | -2 | 1.2 | 0.94 | 1.2 | 6 | -20 | -15
CCn1c(COc2ccc(OC)cc2)nc2ccccc21 | 59 | 61* | / | / | 43* | 2 | 1 | 0.96 | 1.4 | -13 | 15 | -9
CN(C)S(=O)(=O)c1ccc2c(c1)/C(=C/c1cc3c([nH]1)CCCC3)C(=O)N2 | 69 | 59* | -3 | 0 | 35* | 1 | 2.2* | 1.1 | 7.7* | -17 | 22 | -6
O=C(/C=C/c1cccc(F)c1)Nc1ccc(S(=O)(=O)Nc2ncccn2)cc1 | 6 | 8 | -3 | 0 | 2 | -1 | / | / | / | / | / | /
O=C(N/N=C/c1ccc(Cl)cc1)Nc1ccccc1 | 95* | 59* | / | / | 15 | 1 | 1.4 | 0.84 | 1.7 | -7 | -1 | -12
O=C(CN1C(=O)NC2(CCCCCC2)C1=O)Nc1cccc(F)c1 | / | -6 | 1 | 0 | 0 | -3 | / | / | / | / | / | /
COc1cccc(/C=C(/C(=O)OCC(=O)NC2CCCCCCC2)c2ccccc2)c1 | 2 | / | -1 | 0 | -39 | 1 | / | / | / | / | / | /
Cn1c2ccccc2c(=O)c2cc(C#Cc3ccsc3)ccc21 | 63 | 62* | -2 | 0 | 24 | 3 | 1.1 | ? | 1.4 | -4 | 8 | -6
COc1ccc(NC(=O)Nc2cccc3c2O[C@@H](CN(C)C(=O)Nc2cccc4ccccc24)[C@@H](C)CN([C@@H](C)CO)C3=O)cc1 | / | 15 | / | -1 | / | / | / | / | / | / | / | /
Cc1ccc(-c2cnc3c(c2)C(=O)N([C@@H](C)CO)C[C@@H](C)[C@H](CN(C)S(C)(=O)=O)O3)cc1 | / | -3 | -1 | 0 | / | / | / | / | / | / | / | /
OC1CCC(Nc2ccn3nc(-c4cccc(Cl)c4)cc3n2)CC1 (stereo not drawn) | / | ? | -1 | 0 | 1 | 1 | / | / | / | / | / | /
Cc1ccc(NC(=O)Cc2noc3ccccc23)cc1 | / | 81* | / | / | / | 4 | 1.1 | 1 | 0.99 | 2 | -34 | -12
O=C1/C(=C/c2cccc3ccccc23)CCCc2ccccc21 | 52 | 57* | / | / | 42* | 3 | 1.2 | 1.1 | 1.2 | -11 | 1 | 0
SMILES | MITF TRPM1 HTS | esBAF inh | MLL AF4-AF9 inh | FGF22 binding | Wnt act | SMARCA2 activ | esBAF Ring1 qPCR | Fgf4 repress | esBAF Bmi1 qPCR | A549 tox SP | HepG2 cytotox SP | HEK293 cytotox SP
CC(C)CC#Cc1ccc2c(c1)O[C@H](CN(C)C(=O)Cc1ccccn1)[C@H](C)CN([C@H](C)CO)S2(=O)=O | / | 4 | 8 | 0 | / | / | / | / | / | / | / | /
COc1ccc(N2CCN(C(=O)c3ccc4[nH]c(C)c(C)c4c3)CC2)cc1 | 8 | 1 | 2 | 0 | -2 | -5 | / | / | / | / | / | /
Cc1cc(C)nc(N/N=C/c2sccc2C)n1 | 35 | / | 0 | 1 | 4 | -2 | / | / | / | / | / | /
COc1cccc(C(=O)c2cc3cc(Cl)ccc3[nH]2)c1 | 23 | 78* | -8 | 0 | 14 | 5 | 1 | ? | 2.5 | -6 | -34 | 5
COC(=O)C(Cc1ccc(OC(=O)c2ccc(Cl)cc2)cc1)N1Cc2ccccc2C1=O (stereo not drawn) | 28 | 72* | / | / | -1 | 4 | 1.2 | 0.84 | 1.2 | 3 | -30 | -5
COc1cc(OC)c2c(-c3cccc(/C=C/c4ccc(F)cc4)c3)cc(=O)oc2c1 | 96* | 86* | -5 | 0 | -1 | / | 1.1 | 0.92 | 2.7 | 3 | 29 | 12
O=[N+]([O-])c1ccc(NN=Cc2cccc(O)c2)nc1 | 72 | 30 | -2 | 1 | -3 | -2 | / | / | / | / | / | /
Cc1cc(Cl)c(O)c(-n2nc3ccccc3n2)c1 | 65 | 61* | 5 | 0 | -3 | 2 | 0.94 | 0.96 | 1.2 | 5 | -38 | 4
Cc1c(C(=O)Nc2ccccn2)oc2ccccc12 | 23 | -5 | -13 | 0 | ? | 4 | / | / | / | / | / | /
O=C(Nc1ccc2c(c1)OCO2)c1cnc(Cl)c(Cl)c1 | 53 | 54* | -1 | 0 | -1 | 5 | 0.97 | 1.1 | 1 | 5 | -9 | -2
CC(=O)c1sc(NC(=O)c2cnc(Cl)c(Cl)c2)nc1C | 31 | 34 | -1 | 1 | 18 | 5 | / | / | / | / | / | /
CC(=O)Nc1ccc2nc(C)n(Cc3ccc(Cl)cc3)c(=O)c2c1 | / | 55* | / | / | / | 3 | 1.6 | 0.81 | 1.3 | -6 | -12 | -17
Cc1cc(C(=O)COC(=O)C23CC4CC(CC(O)(C4)C2)C3)c(C)n1-c1c(C)n(C)n(-c2ccccc2)c1=O | 1 | -8 | 0 | 0 | -2 | -1 | / | / | / | / | / | /
